Consider 14 molecules from PubChem BioAssay (NCATS).

Records with an inconclusive call do not appear. Calls of active or inactive are those of the source. The call rests on the fitted dose curve; in most records, active means well fitted cell-killing curve with a large enough effect; inconclusive means small, poorly fitted or top-dose-only effect, or effect the other way; inactive means no such curve, though single readings can be large or run the other way.
Potency means the concentration at half of the fitted maximal effect.

The experiment can be described thus: Quantitative highthroughput screen to assess conditional lethalithy of NOMO1 cells grown in Human Plasma-Like Medium with dialyzed fetal bovine serum (HPLM+ds) (AID 1963878). Further: nearly all actives have a fitted effect of over 35% in size. Particulars: NOMO1 AML cells in HPLM+ds, CellTiter-Glo viability, 48 h; series mostly up to 45.8 µM. The procedure, abridged:
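Each medium arm—HPLM with 10% dialyzed FBS, or RPMI1640 with 5 mM glucose and 10% untreated or dialyzed FBS—was screened against an 11-point, 3-fold compound titration for 48 h at 37 °C, with CellTiter-Glo luminescence as endpoint.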
For orientation: Cellular ATP, detected with luciferase, serves as a proxy for viable cell number.
For `COc1cc2nc(N3CCN(C(=O)c4ccco4)CC3)nc(N)c2cc1OC`, the Potency is 13.2 µM (active).

With `CN(C)c1ccc(-c2nc3ncc(Cl)c(N4CCN(CC(=O)Nc5nccs5)CC4)c3[nH]2)cc1`, the Potency is 18.7 µM (active).

On to `CNC(=O)c1c(-c2ccc(F)cc2)oc2cc(N(CCO)S(C)(=O)=O)c(C3CC3)cc12`, for which the Potency was 8.33 µM (active).

Turning to `S=C(NCc1ccc2c(c1)OCO2)N1CCN(c2ncnc3c2oc2ccccc23)CC1`, the Potency is 38.2 µM (active).

Regarding `CC(C)(C)NC(=O)Nc1cccc(Nc2ncc(F)c(NC(C)(C)CO)n2)c1`, the Potency entry was “inactive”.

In the case of `CNC(=O)c1cc(Oc2ccc(NC(=O)Nc3ccc(Cl)c(C(F)(F)F)c3)c(F)c2)ccn1`, the Potency is 3.32 µM (active).

Turning to `NC1(c2ccc(-c3nc4ccn5c(=O)[nH]nc5c4cc3-c3ccccc3)cc2)CCC1`, the Potency is 20.9 µM (active).

Regarding `Cc1cccc(Nc2nc(N[C@@H]3CCCC[C@H]3N)ncc2C(N)=O)c1`, the Potency was 0.935 µM (active).

In the case of `N#CCNC(=O)c1ccc(-c2ccnc(Nc3ccc(N4CCOCC4)cc3)n2)cc1`, the Potency is 23.5 µM (active).

With `CN1CCN(c2cc(C(=O)Nc3ccc4c(c3)-c3c(c(C(N)=O)nn3-c3ccc(F)cc3)CC4)c(Cl)cn2)CC1`, the Potency was 26.4 µM (active).

As for `O=C(CN1C(=O)C2(CCCC2)NC[C@H]1c1cc(F)cc(F)c1)Nc1ccc2c(c1)C[C@@]1(C2)C(=O)Nc2ncccc21`, the Potency is 20.9 µM (active).

With `Cc1ccc2nc(NCCN)c3ncc(C)n3c2c1`, the Potency was 23.5 µM (active).

Regarding `O=C(O)C1=CC(O)C(O)[C@H](O)C1` (some centres undefined), the Potency result was “inactive”.

`CC1CCC(C(=O)N(c2cc(C#CC(C)(C)C)sc2C(=O)O)C2CCC(O)CC2)CC1` (centres undefined): the Potency was 5.26 µM (active).
